A selection: hits, their analogues and other compounds. The true share with any hit is near 9%.
ALOX12 inh: Primary qHTS assay for inhibitors of human arachidonate 12S-lipoxygenase (ALOX12): Round 2. purified 12hLO, xylenol orange hydroperoxide absorbance. 1.1% of 580,000 active. Polyunsaturated fatty acid lipoxygenase ALOX12 (Homo sapiens), P18054. Potency, µM (highest dose often 108 µM), for the others: top-dose activity change, negative = inhibition, actives largely listed as inhibitors; further: on the % scale 0 is the no-effect control and ±100 the full control effect
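Purified human 12hLO (150 nM final) in 25 mM Hepes, 0.01% Triton X-100, pH 7.0 was preincubated 15 min at room temperature with compound. Then 40 uM arachidonic acid was added, 30 min. Hydroperoxide was read by Fe-XO absorbance ratio 573/405 nm.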
JMJD2A Tudor: qHTS Assay for Inhibitors of JMJD2A-Tudor Domain | 4.4% of 390,000 active | Potency, µM (highest dose often 114 µM), inactives show top-dose activity change, negative = inhibition, actives largely listed as inhibitors | AlphaScreen JMJD2A-Tudor / H3K4me3 peptide binding | AID 504339, 2011 | Lysine-specific demethylase 4A (Homo sapiens), O75164; further: on the % scale 0 is the no-effect control and ±100 the full control effect; nearly all actives have a fitted effect of over 50% in size
PLK1 PBD inh: qHTS for Inhibitors of PLK1-PDB (polo-like kinase 1 - polo-box domain): Primary Screen. Serine/threonine-protein kinase PLK1 (Homo sapiens), P53350. Plk1 PBD binding of FITC phosphopeptide, fluorescence polarization. Potency, µM, inactives show max response, negative = inhibition, actives largely listed as inhibitors. 2.8% of 360,000 active; further: series mostly up to about 57 µM; on the % scale 0 is the no-effect control and ±100 the full control effect; nearly all actives have a fitted effect of over 65% in size
HP1b chromo inh: HTS for Inhibitors of HP1-beta Chromodomain Interactions with Methylated Histone Tails. AlphaScreen HP1-beta / biotin-H3K9me3 peptide binding. Potency, µM (doses to about 114 µM), for the others: at the highest dose activity change, negative = inhibition, hits mostly inhibitors. 0.56% of 390,000 active. AID 540317, 2011; further: nearly all actives have a fitted effect of over 70% in size
Target sequence (P83916 whole entry, looked up): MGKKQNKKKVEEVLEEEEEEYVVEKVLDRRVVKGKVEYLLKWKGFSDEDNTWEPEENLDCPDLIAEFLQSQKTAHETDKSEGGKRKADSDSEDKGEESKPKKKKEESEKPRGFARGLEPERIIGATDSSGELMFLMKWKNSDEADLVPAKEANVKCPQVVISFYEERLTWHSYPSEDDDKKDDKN
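AlphaScreen: HP1-beta (50 nM) preformed 30 min with biotin-H3(1-18)K9me3 peptide (50 nM) in PBS pH 7.4, 0.01% Tween-20. Compound added for 30 min at RT, then streptavidin donor/nickel chelate acceptor beads (10 ug/mL) for 30 min.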
BAZ2B inh: qHTS Assay for Inhibitors of BAZ2B; Bromodomain adjacent to zinc finger domain protein 2B (Homo sapiens), Q9UIF8; AlphaScreen BAZ2B-H3K14Ac peptide displacement; Potency, µM (doses to about 114 µM), inactives show at the top dose activity change, negative = inhibition, hits mostly inhibitors; 4.4% of 360,000 active; AID 504333, 2011; further: on the % scale 0 is the no-effect control and ±100 the full control effect; nearly all actives have a fitted effect of over 60% in size
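AlphaScreen displacement: compounds (up to 110uM) incubated 30 min at room temperature with a preformed 50 nM BAZ2B/50 nM biotinylated H3K14Ac peptide complex in PBS pH 7.4 with Tween-20. Donor and acceptor beads at 10 ug/mL final added, 20 min light-protected before reading.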
G9a inh: qHTS Assay for Inhibitors of Histone Lysine Methyltransferase G9a | Histone-lysine N-methyltransferase EHMT2 (Homo sapiens), Q96KQ7 | G9a H3K9 monomethylation, AlphaScreen, 2 h | Potency, µM (top dose mostly 102 µM), for inactives: top-dose activity, negative = inhibition, usual class: inhibitors | 8.8% of 350,000 active | AID 504332, 2011; further: on the % scale 0 is the no-effect control and ±100 the full control effect; nearly all actives have a fitted effect of over 75% in size
Target sequence (Q96KQ7 913-1193 limits assumed): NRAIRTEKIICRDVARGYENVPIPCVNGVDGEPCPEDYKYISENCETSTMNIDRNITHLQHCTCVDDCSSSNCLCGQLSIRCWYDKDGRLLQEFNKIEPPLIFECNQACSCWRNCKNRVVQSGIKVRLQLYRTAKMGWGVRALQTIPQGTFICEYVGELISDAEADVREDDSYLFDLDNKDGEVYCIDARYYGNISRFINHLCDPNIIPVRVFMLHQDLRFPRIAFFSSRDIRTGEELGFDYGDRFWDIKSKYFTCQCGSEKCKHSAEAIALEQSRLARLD
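Signal arises when biotinylated H3K9 peptide, once monomethylated, bridges streptavidin donor and antibody-captured acceptor beads. Enzyme at 20 nM was preincubated 15 min with test compounds; peptide 500 nM and SAM 20 uM then reacted for 2 h.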
The depositor's hits bear a star; ? = inconclusive; · = no result shown; [ ] = dose if it differs, or a comment. The call rests on the fitted dose curve; in most records, active means well fitted curve in the direction sought with a large enough effect; inconclusive means small, poorly fitted or top-dose-only effect, or another doubt; inactive means no such curve, though single readings can be large; an effect the other way counts as inactive or inconclusive. Potency means the concentration at half of the fitted maximal effect.

SMILES	ALOX12 inh	JMJD2A Tudor	PLK1 PBD inh	HP1b chromo inh	BAZ2B inh	G9a inh
Cc1nc(C2CCN(C(=O)[C@@H](N)[C@@H](C)O)CC2)cc(N2CCOCC2)n1	-3.8%	·	·	·	·	·
Cc1ccc(C)c(NC(=O)c2ccc3nc(CCc4ccccc4)oc3c2)c1	-24.0%	-19.2%	·	18.2%[57 µM]	0.4%	6.3%[59 µM]
O=C(Cc1ccccc1Cl)Nc1cc(S(=O)(=O)N2CCOCC2)ccc1N1CCOCC1	130.9%	-15.8%	0.9%	17.3%	17.0%	3.55µM*
Nc1ccc(C(=O)N/N=C/c2cn(Cc3ccccc3F)c3ccccc23)cc1	478.5%	89.1µM*	1.3%	8.6%	35.5µM*	·
O=C(O)CC/C(=N\NC(=O)c1ccncc1)c1ccccc1	14.8%	25.1µM*	-9.4%	11.8%	-6.5%	·
CCOc1ccc(CN(CCc2ccc3c(c2)OCO3)Cc2cc(OC)cc(OC)c2)cc1	?	3.98µM*	·	?	?	1.41µM*
O=C(NNS(=O)(=O)c1ccccc1[N+](=O)[O-])c1ccc(O)cc1	?	5.62µM*	23.8µM*	?	50.1µM*	?
COc1ccc([C@@H](C)NC(=O)CCc2nnc(-c3cc(C)on3)o2)cc1	-0.5%	-18.6%	-8.0%	47.6%	0.0%	8.0%
COc1cccc(NC(=S)NCCc2ccccn2)c1	-7.5%	-14.4%	-9.5%	21.0%	56.2µM*	28.2µM*
O=C(Nc1ccccc1)N1CCC(c2nn(-c3ccc(Cl)cc3)c(=O)[nH]2)CC1	31.6µM*	·	·	·	·	·
CC(C)(C)c1cc(C(=S)N2CCCC2)cc(C(C)(C)C)c1O	?	?	29.9µM*	-21.6%	?	·
CCOc1ccc(C(=O)Nc2ccc(-c3nc4ccccc4[nH]3)cc2)cc1[N+](=O)[O-]	-17.2%	79.4µM*	4.1%	60.8%	-25.2%	6.0%[59 µM]
Cc1cccnc1CNC[C@H]1Cn2cc(-c3ccccc3)nc2CO1	112.1%[176 µM]	·	·	·	·	·
CCN1CCN(C(c2ccc(OC)cc2)c2c(O)cc(C)n(Cc3ccco3)c2=O)CC1 (stereo not drawn)	?	79.4µM*	·	9.8%[57 µM]	-17.5%	?
CN(C)c1ccc(CNC(=O)c2ccc(CNc3c(N4CCCCC4)c(=O)c3=O)cc2)cc1	9.1%[57.4 µM]	?	-0.7%	6.5%	-8.8%	44.7µM*
Nc1ccc2nc(SCC(=O)N3CCOCC3)sc2c1	8.1%	-8.5%	?	31.3%	-1.0%	-0.5%
COc1cc(/C=C/C(=O)NCCc2ccc(S(N)(=O)=O)cc2)ccc1OCC#N	-1.8%	-1.7%	4.1%	33.5%	-3.3%	16.6%[59 µM]
CN1C(=O)N(CC(=O)N2CCN(S(=O)(=O)Cc3ccccc3)CC2)C(=O)C12CCCCC2	1.9%	-15.1%	-7.4%	15.0%	9.2%	56.2µM*
Cc1ccc(C(=O)N2CCC3(CC2)NC(=O)N(c2cccc(F)c2)N3)s1	-70.2%	·	·	·	·	·
COc1ccc2c(c1)C(n1ccc3ccccc31)C(=O)N2Cc1ccc(C(C)C)cc1 (stereo not drawn)	14.1µM*	·	·	·	·	·
CC(C)CC(=O)Nc1ccc(C(=O)Nc2cccc(O)c2)cc1	-7.5%	-10.3%	7.2%	25.5%	1.2%	17.2%
Cc1ccc(/C=N/NC(=O)c2ccc(-c3ccccc3)cc2)o1	-11.7%	-20.8%	-6.4%	9.3%	2.0%	20.9%
CCN(CC)Cc1nc(C2(O)CCN(Cc3ccccc3F)CC2)cs1	1.3%[176 µM]	·	·	·	·	·
